Screen size: about 5,500 compounds; about 2,000 (36%) were called active. Not shown: some 18% with an inconclusive outcome. Rule as the data show it: active = normalized growth mostly below about 0.91 (no sharp cut-off); inconclusive = no clear call, values can overlap the other calls; inactive = mostly above about 0.92. Some of the results follow.
Test: chemical genetic growth profiling, strain panel (AID 1159580);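 also: tested at 20 µM; growth read once vehicle control cultures reached saturation at 30 °C; 1 = growth at the plate median or of vehicle wells; lower values mean less growth of the strain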
Settings: S. cerevisiae deletion strains, growth OD

Measured: normalized growth

Cc1cccc(Nc2cc(Cl)nc(SCC(=O)O)n2)c1C
inactive: locus YAL021C, strain ccr4, stronger effect = lower value 0.932 | locus YAL026C, strain drs2, stronger effect = lower value 1.01 | locus YAL030W, strain snc1, stronger effect = lower value 1 | locus YBL061C, strain skt5, stronger effect = lower value 0.999 | locus YBR009C, strain hhf1, stronger effect = lower value 1.06 | locus YBR023C, strain chs3, stronger effect = lower value 1 | locus YBR171W, strain sec66, stronger effect = lower value 0.988 | locus YBR231C, strain swc5, stronger effect = lower value 1.01 | locus YBR279W, strain paf1, stronger effect = lower value 1.01 | locus YCL011C, strain gbp2, stronger effect = lower value 0.987 | locus YCL016C, strain dcc1, stronger effect = lower value 1.01 | locus YCL061C, strain MRC1, stronger effect = lower value 0.984 | locus YCL069W, strain vba3, stronger effect = lower value 0.99 | locus YCR088W, strain abp1, stronger effect = lower value 0.988 | locus YDL005C, strain med2, stronger effect = lower value 0.99 | locus YDL040C, strain nat1, stronger effect = lower value 0.996 | locus YDR001C, strain nth1, stronger effect = lower value 0.984 | locus YDR069C, strain doa4, stronger effect = lower value 0.998 | locus YDR137W, strain rgp1, stronger effect = lower value 0.934 | locus YDR159W, strain sac3, stronger effect = lower value 1.03 | locus YDR195W, strain ref2 0.987 | locus YDR297W, strain sur2, stronger effect = lower value 0.991 | locus YDR334W, strain swr1, stronger effect = lower value 0.969 | locus YDR335W, strain msn5, stronger effect = lower value 0.996 | locus YDR392W, strain spt3, stronger effect = lower value 0.965 | locus YEL003W, strain gim4, stronger effect = lower value 0.999 | locus YEL037C, strain rad23, stronger effect = lower value 0.999 | locus YEL061C, strain CIN8 (second series), stronger effect = lower value 0.991 | locus YER015W, strain faa2, stronger effect = lower value 1.02 | locus YER016W, strain bim1, stronger effect = lower value 1.01 | locus YER111C, strain swi4, stronger effect = lower value 1.01 | locus YER155C, strain BEM2 (second series), stronger effect = lower value 1.04 | locus YFR010W, strain ubp6, stronger effect = lower value 1 | locus YGL167C, strain pmr1, stronger effect = lower value 0.997 | locus YGL173C, strain kem1, stronger effect = lower value 1 | locus YGL227W, strain vid30, stronger effect = lower value 1 | locus YGL240W, strain doc1, stronger effect = lower value 1.03 | locus YGL253W, strain hxk2, stronger effect = lower value 1.01 | locus YHR013C, strain ard1, stronger effect = lower value 0.977 | locus YHR027C, strain rpn1, stronger effect = lower value 0.987 | locus YHR142W, strain chs7, stronger effect = lower value 0.936 | locus YJL092W, strain hpr5, stronger effect = lower value 0.983 | locus YJL095W, strain BCK1 (second series), stronger effect = lower value 0.987 | locus YJL115W, strain asf1, stronger effect = lower value 0.98 | locus YJL129C, strain trk1, stronger effect = lower value 0.986 | locus YJL154C, strain vps35, stronger effect = lower value 0.992 | locus YJL164C, strain tpk1, stronger effect = lower value 0.978 | locus YJL166W, strain qcr8, stronger effect = lower value 1.01 | locus YJL187C, strain SWE1, stronger effect = lower value 0.996 | locus YKL160W, strain elf1, stronger effect = lower value 0.955 | locus YKR026C, strain gcn3, stronger effect = lower value 0.988 | locus YKR091W, strain srl3, stronger effect = lower value 0.989 | locus YLL001W, strain dnm1, stronger effect = lower value 1 | locus YLL026W, stronger effect = lower value 0.992 | locus YLL041C, strain sdh2, stronger effect = lower value 0.99 | locus YLR027C, strain aat2, stronger effect = lower value 0.993 | locus YLR221C, strain rsa3, stronger effect = lower value 0.997 | locus YLR258W, strain gsy2, stronger effect = lower value 1.01 | locus YLR262C, strain YPT6 (second series), stronger effect = lower value 0.962 | locus YLR320W, strain mms22, stronger effect = lower value 0.989 | locus YLR342W, strain FKS1, stronger effect = lower value 1 | locus YLR357W, strain rsc2, stronger effect = lower value 1.02 | locus YLR370C, strain arc18, stronger effect = lower value 0.992 | locus YLR384C, strain iki3, stronger effect = lower value 0.998 | locus YML120C, strain ndi1, stronger effect = lower value 0.986 | locus YMR058W, strain fet3, stronger effect = lower value 0.983 | locus YMR125W, strain sto1, stronger effect = lower value 0.988 | locus YMR129W, stronger effect = lower value 0.973 | locus YMR205C, strain PFK2, stronger effect = lower value 1.05 | locus YMR231W, strain pep5, stronger effect = lower value 0.992 | locus YNL071W, strain lat1, stronger effect = lower value 0.985 | locus YNL209W, strain ssb2, stronger effect = lower value 0.993 | locus YNL248C, strain rpa49, stronger effect = lower value 0.933 | locus YNL322C, strain KRE1 (second series), stronger effect = lower value 0.996 | locus YNR049C, strain mso1, stronger effect = lower value 0.988 | locus YOR001W, strain rrp6, stronger effect = lower value 0.974 | locus YOR070C, strain gyp1, stronger effect = lower value 1 | locus YOR080W, strain dia2, stronger effect = lower value 1.02 | locus YOR083W, strain WHI5, stronger effect = lower value 0.942 | locus YOR106W, strain vam3, stronger effect = lower value 0.946 | locus YOR265W, strain rbl2, stronger effect = lower value 0.992 | locus YOR270C, strain vph1, stronger effect = lower value 0.972 | locus YOR290C, strain snf2, stronger effect = lower value 0.976 | locus YPL051W, strain arl3, stronger effect = lower value 0.974 | locus YPL078C, strain atp4, stronger effect = lower value 0.925 | locus YPL106C, strain sse1, stronger effect = lower value 1.01 | locus YPL240C, strain hsp82, stronger effect = lower value 0.978
